Experimental data published in PubChem BioAssay AID602262 (National Center for Advancing Translational Sciences (NCATS), 2012).
Activity calls are given as the source filed them. Calls come from the whole dose curve; as a rule, active = well fitted curve in the direction sought with a large enough effect; inactive = no such curve, though single readings can be large or run the other way.

experiment: qHTS Assay for Agonists of the Relaxin Receptor RXFP1: V1B SAR; settings: HEK293 V1B cells, cAMP TR-FRET, 30 min; series mostly up to 78.1 µM
Excerpt: The relaxin hormone is involved in the variety of biological functions in normal tissues and diseases. The role of relaxin is well-established in female reproduction and parturition, mammary gland and endometrial development, maintenance of myometrial quiescence during pregnancy. Relaxin signaling through its G protein-coupled receptor (GPCR) RXFP1 results in ECM remodeling through regulation of collagen deposition, cell invasiveness, proliferation and overall tissue homeostasis. […] Recombinant human relaxin (rhRlx) is currently being tested in clinical trials as a protective agent in congestive heart failure, in treating severe preeclampsia, and as an anti-fibrotic agent in systemic sclerosis. Upon relaxin binding RXFP1 activation leads to the activation of adenylate cyclase (AC) via Gs. cAMP will activate PKA, which phosphorylates many signaling proteins. Thus, detection of cAMP increase is an easy and reliable indication of relaxin receptor activation. To screen for agonists of the relaxin receptor, a HEK293T cell line stably transfected with RXFP1 was used. RXFP1 activation was assayed by changes in cAMP levels as detected with a time-resolved fluorescence energy transfer (TR-FRET) cAMP detection kit. This assay measures activation of a cell expressing V1B, another GPCR targeted by relaxin, to determine the selectivity of compounds for RXFP1. NIH Chemical Genomics Center [NCGC] NIH Molecular Libraries Probe Production Centers Network [MLPCN] MLPCN Grant: R03 MH085705-01A1 Assay Submitter (PI): Alexander Agoulnik
This is a cell-based assay for cAMP second messenger response to screen for agonists of the RXFP2 receptor. The assay was conducted in the presence of a PDE4 inhibitor (Ro 20174). The cells were lysed and the cAMP levels were measured with a TR-FRET cAMP kit. Presence of cAMP in the cell lysate disrupts binding between the cryptate-labeled anti-cAMP and d2-labeled cAMP pair, leading to a decrease in the TR-FRET signal. Data were normalized to the controls for basal activity (buffer only) and 100% activity (29 nM porcine relaxin). The EC50 values were determined from concentration-response data modeled with the standard Hill equation 1536-well assay protocol for the HEK293 V1B cAMP assay: (1) Add 3 ul HEK293 RXFP2 cell culture. 2000 cells/well in DMEM/F12, 10% FBS, 1x Pen/Strep (dispensed offline with MultiDrop Combi). (2) Incubate 16-24 hr at 37C, 5% CO2. (3) Add 1 ul 400uM Ro20174 in DPBS, 0.05% BSA, 0.005% Tween 20. (3) Add 23 nl compounds in DMSO solution. Final concentration was 0.5 - 58 uM. (4) Incubate 30 min at 37C, 5% CO2. (5) Add 1 ul cAMP-d2 in lysis buffer (HTRF cAMP HiRange kit, CisBio). (6) Add 1 ul anti-cAMP antibody-cryptate in lysis buffer (HTRF cAMP HiRange kit, CisBio). (7) Incubate 30 min at room temperature. (6) Detect the assay plate in a ViewLux plate reader (PerkinElmer) with Ex=320 nm, Em1=615 nm and Em2=665 nm. Keywords: relaxin, RXFP1, RXFP2, G-protein coupled receptor, cAMP, agonist, high throughput screening, MLSMR, MLSCN, NIH Roadmap, qHTS and NCGC

outcome, inactive:
COc1ccccc1C(=O)Nc1ccccc1C(=O)N(C)c1cccc(C(F)(F)F)c1
COc1ccccc1CNc1ccccc1C(=O)Nc1cccc(C(F)(F)F)c1
O=C(Nc1cccc(C(F)(F)F)c1)c1ccccc1NC(=O)C1CCCCCC1
O=C(Nc1ccccc1C(=O)Nc1cccc(C(F)(F)F)c1)c1ccccc1
O=C(Nc1cccc(SC(F)(F)F)c1)c1ccccc1NC(=O)C1CCCCC1
COc1ccccc1C(=O)Nc1ccccc1C(=O)Nc1cccc(SC(F)(F)F)c1
CSc1cccc(NC(=O)c2ccccc2NC(=O)C2CCCCC2)c1
O=C(Nc1cccc(-c2ccccc2)c1)c1ccccc1NC(=O)C1CCCCC1
O=C(Nc1cccc(Br)c1)c1ccccc1NC(=O)C1CCCCC1
O=C(Nc1cccc(-c2ccccc2C(F)(F)F)c1)c1ccccc1NC(=O)C1CCCCC1
COc1ccccc1Nc1ccccc1C(=O)Nc1cccc(C(F)(F)F)c1
O=C(Nc1ccccc1C(=O)Nc1cccc(C(F)(F)F)c1)c1ccccc1Cl
O=C(Nc1ccc(C(F)(F)F)cc1)c1ccccc1NC(=O)C1CCCCC1
CN(C)CCOc1ccccc1C(=O)Nc1ccccc1C(=O)Nc1cccc(C(F)(F)F)c1
O=C(Cc1ccccc1)Nc1ccccc1C(=O)Nc1cccc(C(F)(F)F)c1
COc1ccccc1C(=O)Nc1ccc(C(=O)Nc2cccc(C(F)(F)F)c2)cc1
CCSc1ccccc1C(=O)Nc1ccccc1C(=O)Nc1cccc(S(=O)(=O)C(F)(F)F)c1
O=C(Nc1ccccc1)c1ccccc1NC(=O)C1CCCCC1
CCOc1ccccc1-c1nc2c(C(=O)Nc3cccc(S(=O)(=O)C(F)(F)F)c3)cccc2[nH]1
Cc1ccccc1NC(=O)c1ccccc1NC(=O)C1CCCCC1
CCOc1ccccc1C(=O)Nc1cccnc1C(=O)Nc1cccc(S(=O)(=O)C(F)(F)F)c1
COc1cccc(NC(=O)c2ccccc2NC(=O)C2CCCCC2)c1
COc1ccccc1C(=O)Nc1cccc(C(=O)Nc2cccc(C(F)(F)F)c2)c1
CCOc1ccccc1C(=O)Nc1sccc1C(=O)Nc1cccc(S(=O)(=O)C(F)(F)F)c1
O=C(Nc1cccc(S(=O)(=O)C(F)(F)F)c1)c1ccccc1NC(=O)C1CCCCC1
COc1ccccc1C(=O)N(C)c1ccccc1C(=O)Nc1cccc(C(F)(F)F)c1
COc1cccc(OC)c1C(=O)Nc1ccccc1C(=O)Nc1cccc(C(F)(F)F)c1
CCOc1ccccc1C(=O)Nc1ccccc1C(=O)Nc1cccc(S(=O)(=O)C(F)(F)F)c1
COc1ccccc1C(=O)N(C)c1ccccc1C(=O)N(C)c1cccc(C(F)(F)F)c1
O=C(Nc1cccc(C(F)(F)F)c1)c1ccccc1NC(=O)C1CC1
CCOc1ccccc1C(=O)NCCC(=O)Nc1cccc(S(=O)(=O)C(F)(F)F)c1
CCOc1ccccc1C(=O)Nc1ccncc1C(=O)Nc1cccc(S(=O)(=O)C(F)(F)F)c1
CCCOc1ccccc1C(=O)Nc1ccccc1C(=O)Nc1cccc(S(=O)(=O)C(F)(F)F)c1
O=C(Nc1cccc(S(=O)(=O)C(F)(F)F)c1)c1ccccc1NC(=O)c1ccccc1OCC(F)(F)F
O=C(Nc1cccc(C(F)(F)F)c1)c1ccccc1NC(=O)C1CCCC1
O=C(Nc1cccc(F)c1)c1ccccc1NC(=O)C1CCCCC1
COc1ccccc1C(=O)Nc1ccccc1C(=O)Nc1cccc(C(F)(F)F)c1
CC(C)(C)c1cccc(NC(=O)c2ccccc2NC(=O)C2CCCCC2)c1
O=C(Nc1ccccc1C(=O)Nc1cccc(C(F)(F)F)c1)c1cccnc1
O=C(Nc1cccc(Cl)c1)c1ccccc1NC(=O)C1CCCCC1
